Source: ChEMBL document CHEMBL3988442, “University of Dundee, Small-Polar-MMV Screening Library” (2021)

These compounds were tested against Chromo domain-containing protein 1 (Saccharomyces cerevisiae (strain ATCC 204508 / S288c) (Baker's yeast)) (UniProt P32657) (assay: ScCHD-1 Enzyme Inhibition Assay). Conditions: 30 µM.
Type: functional
Set-up: scale not given: in the data most compounds retested in dose-response had high values

Chain of Chromo domain-containing protein 1 (Saccharomyces cerevisiae (strain ATCC 204508 / S288c) (Baker's yeast)) (P32657 whole entry, the tested form may be a part): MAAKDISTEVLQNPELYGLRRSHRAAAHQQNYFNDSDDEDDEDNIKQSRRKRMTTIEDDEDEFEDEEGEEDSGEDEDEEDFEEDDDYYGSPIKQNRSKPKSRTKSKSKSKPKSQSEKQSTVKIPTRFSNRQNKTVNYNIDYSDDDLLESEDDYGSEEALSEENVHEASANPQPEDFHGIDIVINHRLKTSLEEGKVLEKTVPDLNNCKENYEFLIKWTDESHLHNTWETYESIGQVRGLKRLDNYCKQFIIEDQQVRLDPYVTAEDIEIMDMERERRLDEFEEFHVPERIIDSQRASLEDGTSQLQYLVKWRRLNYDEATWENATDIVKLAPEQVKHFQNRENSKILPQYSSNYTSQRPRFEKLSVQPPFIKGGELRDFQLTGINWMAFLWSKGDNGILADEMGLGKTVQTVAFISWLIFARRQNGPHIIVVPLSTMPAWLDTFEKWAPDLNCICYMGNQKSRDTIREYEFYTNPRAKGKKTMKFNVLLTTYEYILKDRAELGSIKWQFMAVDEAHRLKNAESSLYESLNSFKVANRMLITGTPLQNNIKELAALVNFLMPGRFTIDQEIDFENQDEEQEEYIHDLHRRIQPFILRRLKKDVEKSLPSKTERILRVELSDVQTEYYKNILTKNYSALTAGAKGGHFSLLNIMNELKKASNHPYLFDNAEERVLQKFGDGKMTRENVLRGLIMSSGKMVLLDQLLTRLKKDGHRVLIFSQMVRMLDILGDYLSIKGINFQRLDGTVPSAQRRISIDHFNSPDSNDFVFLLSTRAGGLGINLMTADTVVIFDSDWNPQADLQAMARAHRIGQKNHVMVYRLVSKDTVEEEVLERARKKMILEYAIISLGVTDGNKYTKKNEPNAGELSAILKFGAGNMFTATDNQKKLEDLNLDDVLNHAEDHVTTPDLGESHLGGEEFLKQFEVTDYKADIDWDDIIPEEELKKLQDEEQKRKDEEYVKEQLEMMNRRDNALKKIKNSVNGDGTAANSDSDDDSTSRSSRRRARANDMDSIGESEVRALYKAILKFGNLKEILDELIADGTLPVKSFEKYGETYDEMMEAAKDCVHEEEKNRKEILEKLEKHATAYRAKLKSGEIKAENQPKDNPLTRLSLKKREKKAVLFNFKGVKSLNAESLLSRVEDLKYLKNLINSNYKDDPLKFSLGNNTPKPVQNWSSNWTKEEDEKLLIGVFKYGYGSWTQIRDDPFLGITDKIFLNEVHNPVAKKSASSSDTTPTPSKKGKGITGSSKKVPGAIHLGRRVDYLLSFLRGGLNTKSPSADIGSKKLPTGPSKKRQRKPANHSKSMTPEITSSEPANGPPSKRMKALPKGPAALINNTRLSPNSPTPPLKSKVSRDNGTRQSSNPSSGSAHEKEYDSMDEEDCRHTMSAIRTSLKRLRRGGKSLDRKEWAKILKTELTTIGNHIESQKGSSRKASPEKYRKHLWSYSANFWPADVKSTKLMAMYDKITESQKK

Compound	Percent Effect [%]
Cn1c(NCC(O)c2ccc(F)cc2F)c(C#N)c(=O)n(C)c1=O (centres undefined)	-7.19
CC(CNC(=O)N1CCSCC1)Cc1cccs1 (centres undefined)	-3.96
NC(=O)COc1cccc(C(=O)N2CCCC(n3ccnc3)C2)c1 (centres undefined)	2.43
CCC(O)CNC(=O)c1coc(COc2ccc3sc(C)nc3c2)n1 (centres undefined)	2.81
CCNC(=O)N1CCC2(C1)c1ccccc1S(=O)(=O)N2CCC(C)C (centres undefined)	-0.42
Cc1ccc(C(CNCc2cnn(C(C)C)c2)N2CCOCC2)s1 (centres undefined)	-6.03
COc1cccc(C(=O)Nc2cc(CC(C)C)nn2C)c1	-5.36
Cc1cc(F)ccc1CN1CCCC2(C1)OCCO2	-3.73
CCN(Cc1ccco1)C(=O)Nc1cc(C(F)(F)F)c[nH]c1=O	-9.51
O=C(c1ccccc1OCC1CC1)N1CCCC(n2ccnc2)C1 (centres undefined)	-6.24
Cn1nc(CNC(=O)NCc2ccc(Cl)cc2)c2c1CCOC2	-5.33
O=C(NCC(Cc1cccc(F)c1)N1CCCC1=O)c1ccccc1 (centres undefined)	-2.23
CSCC(C)(O)CNC(=O)c1ccc(Br)cc1F (centres undefined)	-3.6
CCN1CCC(c2nc3ccc(NC(C)C)cn3n2)CC1	0.337
COc1ccc(Oc2cncc(C3CCCN3C(C)=O)n2)cc1 (centres undefined)	-11.7
CCn1nc(C)c(CNC(=O)c2cn(CCC3CCCCN3)nn2)c1C (centres undefined)	-5.55
N#Cc1ccc(N2CCN(C(=O)c3cc(C4CC4)[nH]n3)CC2)c(F)c1	-7.65
CNS(=O)(=O)c1ccc(C(=O)N2CCCC2c2ccccc2)o1 (centres undefined)	1
CC(=O)c1c(F)cccc1N1CCC(CS(N)(=O)=O)CC1	-2.94
Cc1ccc(CC(=O)NC(C)C(=O)N2CCS(=O)(=O)CC2)cc1 (centres undefined)	-3.12

Compound	Percent Effect [%]
CCN(C(c1cccnc1)c1ccc2c(c1)CCO2)S(C)(=O)=O (centres undefined)	-2.4
CCOCCCC(=O)NCCC(=O)N1CCN(c2ccccn2)CC1	-4.16
CCOc1ccc(C(=O)NS(=O)(=O)c2cncc(Br)c2)cc1OC	-13.3
c1ncn(CC2CCCCN2Cc2noc(C3CC3)n2)n1 (centres undefined)	-12.9
COC(=O)c1ccc2ccn(CC3CCCO3)c(=O)c2c1 (centres undefined)	78.9
CC(C)C(=O)N1CCN(C(=O)CCc2nnc(-c3ccccc3)o2)CC1	-7.27
CCNC(c1cccnc1)c1cc(C)cc(C)c1 (centres undefined)	2.53
NC(=O)C1(Cc2ccccc2-c2ccccc2)CCCN(CC2CC2)C1 (centres undefined)	-2.97
CC(C(=O)Nc1cccc(N2CCCCC2)c1)n1cncn1 (centres undefined)	-10.9
O=C(C1CC1)N1CCC(c2nc(O)c3c(n2)CCN(C2CCCC2)C3)C1 (centres undefined)	-7.54
Cn1cc(CN2CCn3cc(CNC(=O)C4CCC4)nc3C2)cn1	-8.18
CN1N=C(C(=O)Nc2cc(F)ccc2OCC2CCCO2)CCC1=O (centres undefined)	-8.4
CC(Cn1cccn1)NCc1nc(-c2cccc(Cl)c2)no1 (centres undefined)	2.72
Cn1nc(C2CCN(C(=O)Cc3cccc(F)c3)CC2)c2cccnc21	-3.75
O=C(CN1CCCC(O)C1)NC(=O)NCc1cccs1 (centres undefined)	-1.85
O=C(Cn1cnnn1)N1CCCCC1Cn1cccn1 (centres undefined)	-5.05
O=C(NCC1CC1)C1=NOC2(CCN(Cc3ccc4c(c3)OCO4)C2)C1 (centres undefined)	-6.02
O=C(NC[C@@H]1CCCN1)c1cc(COc2cccc(C(F)(F)F)c2)[nH]n1	-1.17
CO[C@H]1CN(C(=O)c2ccc3oc(C)cc3c2)CC[C@@]12CCCO2	-11.8
